# Assay results: article PMC4552634, “A New Set of Chemical Starting Points with Plasmodium falciparum Transmission-Blocking Potential for Antimalarial Drug Discovery” (PLoS ONE, 2015)
# Screen size: about 13,000 compounds; about 3,200 (25%) showed an effect of 50% or more. The list shows a part of the results.
# System: P. falciparum stage V gametocytes
# Parameters: BacTiter-Glo ATP luminescence viability of purified stage V gametocytes in 384-well plates, per cent inhibition versus DMSO
# Conditions: 48 h, 5 µM; inhibitor
row,SMILES,% Inhibition [%]
1,COc1ccc(-c2cnc3ccc(N4CCCC4)nn23)cc1OC.O=CO [TCMDC-134177],42.14
2,NC(N)=NC(=O)Nc1ccc(Cl)c([N+](=O)[O-])c1 [TCMDC-137567],-21.87
3,Clc1ccc(NC(=NCCCCCCCN=C(Nc2ccc(Cl)cc2)Nc2ccc(Cl)cc2)Nc2ccc(Cl)cc2)cc1 [TCMDC-137529],128.8
4,Cc1ccc2nc(Nc3ccc(Nc4nc5ccc(C)cc5[nH]4)c(C)c3)[nH]c2c1 [TCMDC-131952],-70.19
5,Cc1cnc(CCNC(=O)c2cc(-c3ccc(Cl)cc3)cs2)[nH]1 [TCMDC-133804],0.312
6,CC(C)N1CCN(C(CN2CCN(CCCOc3cccc4ccccc34)CC2)c2ccc(F)cc2)CC1 (centres unmarked) [TCMDC-135494],68.95
7,CCc1ccc(C2CCN(CCCCNC(=O)c3ccc(-c4ccc(Cl)cc4)cc3)CC2)c(O)c1 [TCMDC-138548],18.22
8,Nc1nc(N)c2c(ccc3nn(Cc4cccnc4)cc32)n1 [TCMDC-137968],-0.02415
9,O=C(Nc1cc(C(F)(F)F)ccc1Cl)c1ccc(Cn2cc(Br)cn2)cc1 [TCMDC-124912],-0.3608
10,COc1ccc(-c2cccc(NC(=O)c3ccc(Cl)cc3)c2)cc1CN1CCC(O)CC1 [TCMDC-132606],-74.32
11,CCCNCc1ccc(-c2ccc(CN(CCOC)C(=O)CCC(=O)c3ccc(OC)c(F)c3)cc2)nc1 [TCMDC-141537],97.99
12,O=C(Nc1ccsc1)Nc1cccc(-c2cccc(-c3nc4ccccc4[nH]3)c2)c1 [TCMDC-133212],-2.113
13,CN1CCN(c2ccnc3ccc(NC(=O)Nc4ccc(Br)cc4)cc23)CC1 [TCMDC-139324],-20.3
14,CC(CN1CCN(C)CC1)C(=O)Nc1ccc(-c2csc(-c3nc4ccccc4[nH]3)c2)cc1 (centres unmarked) [TCMDC-132391],31.65
15,COc1cc(OC)c2c(C)cc(NCCCn3ccnc3)nc2c1 [TCMDC-125762],61.26
16,Cc1cc(N(CCO)CCCN2CCCCC2)nc(Nc2ccc(Cl)cc2)n1 [TCMDC-137444],33.27
17,COc1ccc(CC(=O)Nc2ccc(Nc3nc(C)cc(N(C)C)n3)cc2)cc1 [TCMDC-124973],14.2
18,O=S(=O)(Nc1cccc(CCN2CCC(N3CCCCC3)CC2)c1)c1ccc2c(c1)OCCO2 [TCMDC-134067],55.86
19,CC1(C)N=C(N)N=C(N)N1OCc1cc(Cl)c(Cl)cc1CON1C(N)=NC(N)=NC1(C)C [TCMDC-131611],-27.6
20,CCc1cc(Br)c(CNCCCNc2cc(=O)c3ccccc3[nH]2)s1 [TCMDC-140745],-24.29
21,CN1CCC(N(Cc2ccc(-c3cnc(NCc4ccccc4)nc3)cc2)S(=O)(=O)c2ccccc2)CC1 [TCMDC-137158],31.68
22,O=C(NC(c1ccccc1)c1ccccc1)C(c1cc2ccccc2o1)N1CCN(C(c2ccccc2)c2ccccc2)CC1 (centres unmarked) [TCMDC-141009],-31.77

row,SMILES,% Inhibition [%]
1,CCOC(=O)N1CCN(C(=O)Nc2ccc(Cl)cc2)CC1 [TCMDC-125820],-28.23
2,COc1ccc(-c2ccc(NC(=O)c3cccc(C#N)c3)cc2)cc1CN1CCCC(C(N)=O)C1 (centres unmarked) [TCMDC-132533],78.38
3,CC(=O)Nc1ccc(CN(Cc2ccc(OC(C)(C)C)cc2)Cc2ccc3c(c2)OCCO3)cc1 [TCMDC-136616],-22.37
4,CN(C)CCCNc1ncnc2c1[nH]c1ccc(F)cc12 [TCMDC-125598],-5.367
5,CC(C)N1CCC(NC(=O)N2CCCN(c3ncnc4cc(-c5ccccc5)sc34)CC2)CC1 [TCMDC-134391],65.6
6,CC(ON1C(N)=NC(N)=NC1(C)C)c1ccccc1 (centres unmarked) [TCMDC-131596],28.25
7,Cc1[nH]c(C)c(-c2ccc(OCc3ccccc3C(F)(F)F)nc2)c(=O)c1Br [TCMDC-135796],65.1
8,CC(C)CN(C)c1ncnc2c1nc(-c1cncc(C#N)c1)n2CCNCc1ccccc1 [TCMDC-136555],12.57
9,O=C(/C=C/c1ccc(Cl)c(Cl)c1)NCCCCCN1CCC(NC(=O)Nc2cc(F)cc(F)c2)CC1 [TCMDC-135715],-53.24
10,CCc1cn2c3c(cc(C(=O)N[C@@H](Cc4ccccc4)[C@H](O)CNCc4ccccc4)cc13)N(C)S(=O)(=O)CC2 [TCMDC-135883],74.56
11,CC(=O)c1cccc(NC(=O)NC2CCN(CCCCCNC(=O)/C=C/c3ccc(Cl)c(Cl)c3)CC2)c1 [TCMDC-135716],-43.54
12,CN1CCN(CC(O)CNC(=O)Nc2ccc(Br)cc2)CC1 (centres unmarked) [TCMDC-134635],15.1
13,COc1ccc(N2CCN(CCCCNC(=O)c3ccc(NC(=O)c4ccc(Cl)c(Cl)c4)cc3)CC2)c(OC)c1 [TCMDC-138159],58.71
14,CS(=O)(=O)Nc1ccc(OCCCCCCOc2ccc(NS(C)(=O)=O)cc2)cc1 [TCMDC-137531],17.32
15,Cc1ccc(Cn2ncc(NC3CCNCC3)c(Cl)c2=O)cc1NC(=O)Nc1ccc(-c2ccccc2)cc1 [TCMDC-141929],95.66
16,O=C(Nc1ccc(Cl)cn1)c1sc2ccccc2c1O [TCMDC-124520],-11.35
17,COc1ccc(CNC2CCN(C)CC2)cc1-c1ccc(S(=O)(=O)NCCc2ccccn2)s1 [TCMDC-132256],13.25
18,CN(C)S(=O)(=O)n1ccc2c3c(N)nc(N)nc3ccc21 [TCMDC-137973],-6.92
19,Fc1ccc(-c2cc(NCCCn3ccnc3)nc(-c3cccnc3)n2)cc1 [TCMDC-123785],9.204
20,CN1CCN(CCCN(Cc2ccc(-c3ccc(CNC4CCCC4)cc3)cc2)C(=O)CCC2CCCC2)CC1 [TCMDC-140560],99.06
21,CCNC(=O)c1cc(S(=O)(=O)N2CCN(c3ccccn3)CC2)cs1 [TCMDC-124848],88.58
22,N=C(N)NN=CC(=O)Nc1cc([N+](=O)[O-])cc([N+](=O)[O-])c1 [TCMDC-137446],15.96
